The record followed here is PubChem BioAssay.

Assay [1] is described as follows: Her2 expression decrease, cell viability multiplex – SKBR3 breast tumor cells, AlphaScreen, ATP viability, primary screen (AID 461;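 active = Her2 level under about 52% in both replicate screens, with viability over 70% of control, limit read from the data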;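 for Her2 level: lower value means less Her2 protein in the cells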;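 for viability: percent of carrier control wells set as 100% viability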). The following applies: SKBR3 Her2 protein level, 18-24 h, measured here: SKBR3 viability, ATP luminescence, at 10 µM. (Alpha assays give light when donor and acceptor beads are brought close together.)
Assay [2] deals with Receptor tyrosine-protein kinase erbB-2 (Homo sapiens) (UniProt P04626). Described as above. The settings on record: 18-24 h, at 10 µM, stronger effect = lower value.
Sequence of Receptor tyrosine-protein kinase erbB-2 (Homo sapiens) (P04626 whole entry, looked up): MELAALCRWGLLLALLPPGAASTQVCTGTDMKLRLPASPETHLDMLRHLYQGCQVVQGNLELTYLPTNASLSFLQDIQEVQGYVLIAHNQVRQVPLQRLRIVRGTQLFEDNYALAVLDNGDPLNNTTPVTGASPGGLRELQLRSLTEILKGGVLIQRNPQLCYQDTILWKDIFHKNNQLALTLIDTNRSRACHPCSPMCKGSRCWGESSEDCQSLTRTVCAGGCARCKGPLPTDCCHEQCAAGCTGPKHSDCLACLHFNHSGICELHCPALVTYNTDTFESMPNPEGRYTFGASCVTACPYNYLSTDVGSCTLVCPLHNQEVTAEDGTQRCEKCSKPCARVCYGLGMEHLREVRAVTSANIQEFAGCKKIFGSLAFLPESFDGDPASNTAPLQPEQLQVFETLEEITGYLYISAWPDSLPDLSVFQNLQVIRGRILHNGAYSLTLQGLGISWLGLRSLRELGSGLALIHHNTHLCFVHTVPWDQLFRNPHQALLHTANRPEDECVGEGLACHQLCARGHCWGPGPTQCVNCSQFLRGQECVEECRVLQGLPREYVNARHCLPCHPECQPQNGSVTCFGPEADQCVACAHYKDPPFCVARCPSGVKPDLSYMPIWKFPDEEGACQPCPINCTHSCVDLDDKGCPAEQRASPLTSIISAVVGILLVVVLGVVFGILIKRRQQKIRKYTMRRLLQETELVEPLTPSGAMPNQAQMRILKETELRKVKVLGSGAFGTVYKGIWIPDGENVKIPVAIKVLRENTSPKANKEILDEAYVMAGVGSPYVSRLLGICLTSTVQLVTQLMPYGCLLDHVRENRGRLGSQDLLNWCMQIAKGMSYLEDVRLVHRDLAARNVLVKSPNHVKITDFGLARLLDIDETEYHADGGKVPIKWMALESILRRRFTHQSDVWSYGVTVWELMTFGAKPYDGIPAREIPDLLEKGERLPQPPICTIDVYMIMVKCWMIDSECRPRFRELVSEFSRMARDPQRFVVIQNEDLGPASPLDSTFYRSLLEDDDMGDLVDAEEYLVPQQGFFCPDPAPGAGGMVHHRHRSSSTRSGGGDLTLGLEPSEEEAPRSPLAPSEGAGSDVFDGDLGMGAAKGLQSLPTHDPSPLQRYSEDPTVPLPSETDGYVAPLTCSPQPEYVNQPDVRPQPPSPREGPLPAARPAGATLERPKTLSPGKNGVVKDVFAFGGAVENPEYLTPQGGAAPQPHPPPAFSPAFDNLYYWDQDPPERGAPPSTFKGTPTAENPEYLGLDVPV
A short description of assay [3]: reduced viability of SK-BR-3 breast cancer cells – cell-based, 24 h, human, pilot screen (AID 572;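 active = viability at or below 10% of carrier control in both of two separate runs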;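 note: compound exposure lasted between 18 and 24 h rather than exactly 24 h; 100% = carrier-treated control wells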). The following applies: SK-BR-3 viability, CellTiter-Glo luminescence, at 10 µM, stronger effect = lower value. (In general: ATP-based viability assays read luminescence as a measure of living cells.)
A short description of assay [4]: HUVEC growth inhibition – cell-based, human, primary screen (AID 575;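 active = viability at or below 30% in both replicate assays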;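 note: 100% = median of untreated cell wells with 0.1% DMSO on each plate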). The following applies: HUVEC proliferation, CellTiter-Glo luminescence, 72 h; at 10 µM; stronger effect = lower value.
A short description of assay [5]: H69AR cell proliferation blockers – human, duplicate replicates, primary screen (AID 580;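 active = viability at or under a set limit in both replicates, limit being median viability minus 3 SD, cut at about 48% in these data, passing the limit was not always enough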;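 note: 100% = mean luminescence of untreated wells and 0% = no signal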). The settings on record: H69AR lung tumor cells viability, ATP luminescence, 72 h; at 10 µM; stronger effect = lower value.
Assay [6] in a line: MRP1 drug-resistance reversers in H69AR cells – cell-based, doxorubicin co-treatment, pilot screen (AID 601;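 active = viability loss from added drug above about 55%, and viability with drug at most 40%, in both replicates, limit read from the data, passing the limit was not always enough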). The following applies: CellTiter-Glo, 72 h, at 10 µM; for differential viability (reversal): stronger effect = higher value.
Assay [7] is described as follows: yeast transport mutant growth inhibition pilot in 384-well plates, post-Golgi transport modulator project (AID 636; in the data active = inhibition above about 31%). The following applies: absorbance 615 nm, about 18 h, stronger effect = higher value.
Assay [8] in a line: growth suppression of yeast trafficking mutant, preliminary HTS, modulators of trafficking downstream of Golgi apparatus project, 1536-format plate, OD 615 nm (AID 637; in the data active = inhibition above about 30%). The following applies: yeast transport mutant growth, absorbance 615 nm, 18 h; stronger effect = higher value.
The nature of assay [9]: S. cerevisiae growth inhibition in permissive medium (OD615), pilot counter-assay for S. cerevisiae lifespan shortening project, permissive growth control (AID 705;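 active = growth inhibition above 25% in both replicates, a cutoff set 3 SD above the mean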). The settings on record: OD615, 24 h, at 10 µM, stronger effect = higher value.
A short description of assay [10]: S. cerevisiae growth inhibition in restrictive medium, OD615, pilot screen, restrictive growth control, yeast lifespan reduction project (AID 706;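 active = growth inhibition above a set limit, 3 SD over mean compound inhibition, in both replicates, cut at about 43% in these data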;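 note: modified DeaD lifespan yeast strain shifted to restrictive glucose medium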). The settings on record: OD615, 48 h, at 10 µM, stronger effect = higher value.
The nature of assay [11]: doxorubicin toxicity protection in MRP-1 cells – H69AR cells, CellTiter-Glo, duplicate, MRP-1 activator project, pilot screen (AID 807;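 active = viability increase at or above a cutoff of the median across tested compounds plus 3 SD, cut at about 8.5% in these data, passing the limit was not always enough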;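 note: compound pretreatment 18-22 h then 72 h combined with doxorubicin; 0% = doxorubicin alone and 100% = vehicle without doxorubicin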). The settings on record: H69AR viability with doxorubicin, CellTiter-Glo luminescence; at 10 µM; stronger effect = higher value.
The nature of assay [12]: viability of HCT116 without oncogenic beta-catenin – human colon tumor cells, pilot screen (AID 823;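 active = cell viability at or below a set limit in both duplicate runs, the limit being the all-compound median minus 4 SD, cut at about 23% in these data, passing the limit was not always enough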;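 note: 0% = wells killed by 20 µM Hyamine and 100% = untreated DMSO cell wells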). The following applies: HCT116 beta-catenin knockout viability, CellTiter-Glo, 60 h; at 10 µM; stronger effect = lower value.
The nature of assay [13]: viability of PTEN-null HCT116 cells – cell-based, HCT116 clonal line, CellTiter-Glo, pilot screen (AID 824).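 Note: 0% = 20 µM Hyamine control and 100% = vehicle cell control.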 The following applies: HCT116 PTEN-deleted viability, 60 h, at 10 µM, stronger effect = lower value.
A short description of assay [14]: RAM pathway blockade in budding yeast – dse1pr::URA3 reporter, 5-FOA selection, pilot screen (AID 869;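 active = inhibition over a set limit, the all-compound mean plus 3 SD, in both replicate runs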;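 note: 0% = DMSO wells with no growth and 100% = 10 µM 1-NA-PP1 with full growth; RAM network block rescues cells from 5-FOA so hits raise OD615 growth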). The following applies: S. cerevisiae dse1pr::URA3 5-FOA growth, OD615, 2 d; at 10 µM; stronger effect = higher value; strain carries analog-sensitive mutant Cbk1 kinase.
The nature of assay [15]: RAM signaling pathway blockade in yeast – S. cerevisiae, Pdr1DBD-CYC8 efflux-inhibited sensitized strain, primary screen (AID 1298;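 active = RAM network inhibition above 8.4% in each of two replicates, 3 SD over the compound average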;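 note: 0% = DMSO untreated cells without growth and 100% = 10 µM 1-NA-PP1 full growth; higher means more yeast growth rescued from 5-FOA killing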). The following applies: S. cerevisiae cbk1-as DSE1-URA3 strain, 5-FOA growth OD615, 2 d; at 50 µM; stronger effect = higher value.
[16] abbreviates: H69AR cells + 2 uM doxorubicin, measured here: viability with 2 uM doxorubicin, stronger effect = lower value.
Setting [17] is: H69AR cells, compound alone cytotoxicity.

Records with an inconclusive call do not appear. Active and inactive are the calls of the source.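 Rule for the calls, unless noted: active = viability at or below 27.92% in each of two runs, the all-compound median minus 4 SD; inconclusive = no clear call, values can overlap the other calls; inactive = the rest.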

With `CCn1c(SCC(=O)Nc2cccc(C)c2)nc2c(c1=O)SC(C)C2` (stereo not drawn), the viability was 90% in [1]; 90% (inactive) in [3]; 99% (inactive) in [4]; 76.7% (inactive) in assay [5]; 73.3% in assay [6] (setting [16]); 76.7% in assay [6] (setting [17]). The values for the viability in assay [12] and in assay [13] were 95.1% (inactive) and 88.9% (inactive), respectively. Also, the Her2 level in assay [2] is 88% (inactive). Besides, the differential viability (reversal) in assay [6] (H69AR cells + 2 uM doxorubicin) was 3.39% (inactive). Besides, the results for the inhibition in assay [7], in [8] and in assay [14] were -3.07% (inactive), -0.67% (inactive) and 2.52% (inactive), respectively. Moreover, the values for the growth inhibition in [9] and in assay [10] were -3.52% (inactive) and -4.62% (inactive), respectively. In addition, the viability increase in [11] was -3.09% (inactive). In [15], the RAM network inhibition was 10.2% (inactive).
For `COc1cc(C2c3c(oc4ccccc4c3=O)C(=O)N2c2ccc(C)cn2)ccc1O` (stereo not drawn), the viability in assay [1] was 66%; in assay [3], 66% (inactive); in assay [4], 94.6% (inactive); in [5], 101% (inactive); in [6] (setting [16]), 100%; in assay [6] (setting [17]) it was 101%. Also, the values for the viability in assay [12] and in [13] were 91.9% (inactive) and 88.4% (inactive), respectively. For the same molecule, in assay [2], the Her2 level was 114% (inactive). In assay [6] (H69AR cells + 2 uM doxorubicin), the differential viability (reversal) is 1.23% (inactive). The inhibition in [7] is -0.9% (inactive); in assay [8], -4% (inactive); in assay [14], 0.865% (inactive). For the same molecule, the growth inhibition in [9] is -6.67% (inactive); in [10] it was -1.33% (inactive). For the same molecule, the viability increase in [11] was -2.69% (inactive). For the same molecule, the RAM network inhibition in [15] is 4.26% (inactive).
With `CCc1cccc(NC(=O)Cn2cc3c(n2)CCCC3)c1`, the viability is 105% in [1]; 105% (inactive) in [3]; 89.8% (inactive) in assay [4]; 94.8% (inactive) in [5]; 90.3% in assay [6] (setting [16]); 94.8% in assay [6] (setting [17]). The figures for the viability in assay [12] and in [13] were 96.6% (inactive) and 97.2% (inactive), respectively. Also, the Her2 level in assay [2] is 95.5% (inactive). In addition, the differential viability (reversal) in assay [6] (H69AR cells + 2 uM doxorubicin) is 4.52% (inactive). For the same molecule, the inhibition is -4.53% (inactive) in assay [7], -3.11% (inactive) in assay [8] and 1.69% (inactive) in assay [14]. For the same molecule, the growth inhibition is -17.8% (inactive) in assay [9] and -2.27% (inactive) in [10]. In addition, in [11], the viability increase was -1.41% (inactive). Besides, in assay [15], the RAM network inhibition is 0.42% (inactive).
`COc1ccc(OCCSc2nc3ccccc3n2CC(=O)O)cc1`: the viability was 92.5% in [1]; 92.5% (inactive) in [3]; 85.4% (inactive) in assay [4]; 97.8% (inactive) in [5]; 95.3% in assay [6] (setting [16]); 97.8% in assay [6] (setting [17]). The viability is 99.6% (inactive) in assay [12] and 94.8% (inactive) in assay [13]. Further, the Her2 level in assay [2] is 108% (inactive). For the same molecule, the differential viability (reversal) in [6] (H69AR cells + 2 uM doxorubicin) is 2.5% (inactive). Also, the inhibition in assay [7] is -3.21% (inactive); in [8], -2% (inactive); in [14] it was 0.61% (inactive). Further, the growth inhibition was -2.19% (inactive) in assay [9] and -5.21% (inactive) in [10]. Also, the viability increase in [11] was -0.98% (inactive). Besides, the RAM network inhibition in [15] is 4.44% (inactive).
Take `CCCNC(=O)C1CC(=O)N(c2ccc(OCC(=O)Nc3cc(C)cc(C)c3)cc2)C1` (stereo not drawn): the viability in assay [1] was 112%; in [3], 112% (inactive); in assay [4] it was 80.5% (inactive); in [5], 95.6% (inactive); in [6] (setting [16]) it was 91.2%; in assay [6] (setting [17]), 95.6%. The viability in assay [12] is 92% (inactive); in assay [13], 90.4% (inactive). In [2], the Her2 level is 122% (inactive). Besides, in assay [6] (H69AR cells + 2 uM doxorubicin), the differential viability (reversal) is 4.41% (inactive). For the same molecule, the inhibition in [7] was -0.53% (inactive); in assay [8], -4.33% (inactive); in [14], 2.06% (inactive). Moreover, the growth inhibition is -14.5% (inactive) in [9] and -25.6% (inactive) in assay [10]. Further, in [11], the viability increase was -4.47% (inactive). For the same molecule, the RAM network inhibition in assay [15] is 4.16% (inactive).
As to `CC(NC(=O)c1noc2c1CCCCC2)c1ccccc1` (stereo not drawn), the viability in [1] is 85.5%; in assay [3], 85.5% (inactive); in assay [4], 89.1% (inactive); in assay [5] it was 110% (inactive); in [6] (setting [16]) it was 91.7%; in assay [6] (setting [17]), 110%. Also, the figures for the viability in [12] and in assay [13] were 100% (inactive) and 102% (inactive), respectively. In addition, the Her2 level in assay [2] was 93.5% (inactive). For the same molecule, in assay [6] (H69AR cells + 2 uM doxorubicin), the differential viability (reversal) is 18.1% (inactive). Besides, the inhibition is -3.59% (inactive) in assay [7], -2% (inactive) in assay [8] and -0.27% (inactive) in assay [14]. Moreover, the growth inhibition is -16.4% (inactive) in assay [9] and -14.1% (inactive) in assay [10]. Moreover, in assay [11], the viability increase is 1.66% (inactive). The RAM network inhibition in assay [15] is 1.85% (inactive).
`COCCCNC(=O)CSc1ccc(Cl)cc1`: the viability in assay [1] was 94.5%; in [3], 94.5% (inactive); in assay [4], 81.8% (inactive); in assay [5], 95.3% (inactive); in [6] (setting [16]), 91.9%; in assay [6] (setting [17]) it was 95.3%. Moreover, the values for the viability in [12] and in assay [13] were 106% (inactive) and 97.8% (inactive), respectively. Besides, the Her2 level in [2] was 85% (inactive). The differential viability (reversal) in assay [6] (H69AR cells + 2 uM doxorubicin) was 3.39% (inactive). Also, the results for the inhibition in assay [7], in assay [8] and in assay [14] were 0% (inactive), -2.67% (inactive) and 2.25% (inactive), respectively. The growth inhibition was 1.36% (inactive) in assay [9] and -6.93% (inactive) in assay [10]. Moreover, the viability increase in [11] is -1.7% (inactive). Further, the RAM network inhibition in assay [15] was 2.53% (inactive).
As to `COc1ccc2c(c1)CCc1cc(C(=O)N3CCN(c4ccc(N5CCOCC5)nn4)CC3)sc1-2`, the viability is 93.5% in [1]; 93.5% (inactive) in assay [3]; 98.4% (inactive) in assay [4]; 63.7% (inactive) in assay [5]; 75.1% in assay [6] (setting [16]); 63.7% in assay [6] (setting [17]). Moreover, the viability is 60.4% (inactive) in [12] and 59% (inactive) in assay [13]. In addition, the Her2 level in assay [2] is 79% (inactive). Also, the differential viability (reversal) in [6] (H69AR cells + 2 uM doxorubicin) was -11.4% (inactive). The inhibition in assay [7] is -3.08% (inactive); in assay [8], 0.33% (inactive); in assay [14], 0.905% (inactive). For the same molecule, the values for the growth inhibition in assay [9] and in [10] were 3.63% (inactive) and 3.83% (inactive), respectively. Moreover, the viability increase in assay [11] was -1.37% (inactive). The RAM network inhibition in [15] is 0.73% (inactive).
Consider `CCOC(=O)N1CCN(C(=O)c2ccc(CS(=O)(=O)c3c(Cl)cccc3Cl)o2)CC1`, for which the viability was 114% in assay [1]; 114% (inactive) in [3]; 107% (inactive) in assay [4]; 96.5% (inactive) in [5]; 101% in assay [6] (setting [16]); 96.5% in [6] (setting [17]). For the same molecule, the values for the viability in [12] and in [13] were 107% (inactive) and 100% (inactive), respectively. For the same molecule, the Her2 level in assay [2] was 128% (inactive). Besides, the differential viability (reversal) in assay [6] (H69AR cells + 2 uM doxorubicin) is -4.92% (inactive). Besides, the inhibition in assay [7] was -3.07% (inactive); in assay [8], -3.33% (inactive); in assay [14], 0.365% (inactive). In addition, the growth inhibition in [9] is -9.35% (inactive); in assay [10], -14% (inactive). Moreover, the viability increase in [11] was -2.77% (inactive). In addition, the RAM network inhibition in assay [15] is 1.21% (inactive).

What is called viability is a read-out of living cells in per cent, often relative to untreated cells. The term inhibition denotes the change of the read-out against control, counted positive when it falls.
